Measured values from publication PMC5540273 (PLoS ONE, 2017).

Tests used:
Details in all cases: concentration: 1 μM,replicates: in singlicate; n = 1
[1] = tested on: RPS6KA4(Kin.Dom.1-N-terminal)
[2] = tested on: RPS6KA4(Kin.Dom.2-C-terminal)
[3] = tested on: RPS6KA5(Kin.Dom.1-N-terminal)
[4] = tested on: RPS6KA5(Kin.Dom.2-C-terminal)
[5] = tested on: T1, RSK1(Kin.Dom.1-N-terminal)
T1 construct: gene RPS6KA1

[6] = tested on: T2, RSK1(Kin.Dom.2-C-terminal)
T2 construct: gene RPS6KA1

[7] = tested on: T3, RSK2(Kin.Dom.1-N-terminal)
T3 construct: gene RPS6KA3

[8] = tested on: T4, RSK2(Kin.Dom.2-C-terminal)
T4 construct: gene RPS6KA3

[9] = tested on: T5, RSK3(Kin.Dom.1-N-terminal)
T5 construct: gene RPS6KA2

[10] = tested on: T6, RSK3(Kin.Dom.2-C-terminal)
T6 construct: gene RPS6KA2

[11] = tested on: T7, RSK4(Kin.Dom.1-N-terminal)
T7 construct: gene RPS6KA6

[12] = tested on: T8, RSK4(Kin.Dom.2-C-terminal)
T8 construct: gene RPS6KA6

S6K1 = tested on: S6K1
SBK1 = tested on: SBK1
SGK2 = tested on: SGK2
SGK3 = tested on: SGK3
SGK = tested on: SGK
SIK2 = tested on: SIK2
SIK = tested on: SIK
SLK = tested on: SLK
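Also: KINOMEscan kinase panel screen.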

SMILES	%Inh [1] [%]	%Inh [2] [%]	%Inh [3] [%]	%Inh [4] [%]	%Inh [5] [%]	%Inh [6] [%]	%Inh [7] [%]	%Inh [8] [%]	%Inh [9] [%]	%Inh [10] [%]	%Inh [11] [%]	%Inh [12] [%]	%Inh (S6K1) [%]	%Inh (SBK1) [%]	%Inh (SGK2) [%]	%Inh (SGK3) [%]	%Inh (SGK) [%]	%Inh (SIK2) [%]	%Inh (SIK) [%]	%Inh (SLK) [%]
COc1cc(Nc2nccc(N3CCC(NC(=O)c4cccc(C#N)c4)C3)n2)cc(OC)c1OC (centres unmarked) [GSK1379751]	0	0	0	34	17	0	0	0	4	0	0	9	0	22	2	0	3	0	0	1
N#Cc1cccc(C(=O)NC2CCN(c3ccnc(Nc4ccc(F)cc4)n3)C2)c1 (centres unmarked) [GSK1379708]	0	0	0	0	15	0	0	0	0	0	0	0	1	2	5	0	0	0	7	16
COc1cccc(C2=C(Nc3cccc(Cl)c3)C(=O)NC2=O)c1 [SB-341556]	11	0	5	0	28	24	25	11	1	0	43	76	23	19	0	9	3	99.9	0	92.2
C[C@@H](Oc1cc(-n2cnc3ccc(-c4ccncc4)cc32)sc1C(N)=O)c1ccccc1Cl [GSK483724]	20	0	25	5	40	0	34	0	39	0	12	0	0	6	14	0	7	0	11	95.5
COc1cc2ncn(-c3cc(OCC4CCCCC4)c(C(N)=O)s3)c2cc1OC [GSK204559]	7	0	28	0	8	0	7	30	22	8	3	20	0	22	0	9	0	0	4	80
O=C(NOCC1CC1)c1cc(Br)c(F)c(F)c1Nc1ccc(I)cc1Cl	0	0	0	9	0	38	9	0	1	33	0	21	19	0	0	0	0	21	0	3
Cn1ccc2ncnc(Oc3ccc(NC(=O)Nc4cc(C(C)(C)C)on4)c(Cl)c3)c21	0	13	0	6	0	17	16	1	0	8	26	18	6	13	24	0	10	4	11	97.7
C[C@@H]1CCN(C(=O)N2CCCC2)C[C@@H]1N(C)c1ncnc2[nH]ccc12	0	2	0	0	0	14	10	0	0	22	18	31	2	19	3	27	0	6	11	21
CCOC(=O)N1CCC(n2cnc(-c3ccc(F)cc3)c2-c2ccnc(N)n2)CC1 [SB-219952]	6	7	1	0	11	32	23	0	8	36	9	65	22	0	33	6	17	0	0	0
Cn1cc(-c2cccc3c(N)c(C(N)=O)nnc23)cn1	53	30	21	13	0	0	23	44	21	0	22	3	22	19	45	64	78	17	24	0
